# Source: article PMC11024108
# Columns and labels:
# [1] = biological target: 14-3-3 protein zeta/delta (UniProt P63101); experiment: cross-link between two proteins; cross-linking mass spectrometry
# [2] = biological target: 14-3-3 protein zeta/delta (UniProt P63104); experiment: as above
# [3] = biological target: 2-oxoglutarate dehydrogenase-like, mitochondrial (UniProt Q9ULD0); experiment: as above
# [4] = biological target: 3-hydroxyisobutyryl-CoA hydrolase, mitochondrial (UniProt Q6NVY1); experiment: as above
# [5] = biological target: ADP-ribosylation factor-like protein 8B (UniProt Q9NVJ2); experiment: as above
# [6] = biological target: ADP/ATP translocase 2 (UniProt P51881); experiment: as above
# [7] = biological target: AP-2 complex subunit beta (UniProt P63010); experiment: as above
# [8] = biological target: AP-2 complex subunit mu (UniProt Q96CW1); experiment: as above
# [9] = biological target: Epidermal growth factor receptor substrate 15-like 1 (UniProt Q9UBC2); experiment: as above
# [10] = biological target: Phosphatidylinositol-binding clathrin assembly protein (UniProt Q13492); experiment: as above
# [11] = biological target: AP-2 complex subunit mu (UniProt P84091); experiment: as above
# [12] = biological target: AP-2 complex subunit sigma (UniProt P62743); experiment: as above
# [13] = biological target: SH3-containing GRB2-like protein 3-interacting protein 1 (UniProt Q8VD37); experiment: as above
# [14] = biological target: AP-3 complex subunit beta-2 (UniProt Q9JME5); experiment: as above
# [15] = biological target: AP-3 complex subunit sigma-1 (UniProt Q9DCR2); experiment: as above
# [16] = biological target: AP-3 complex subunit mu-1 (UniProt Q9Y2T2); experiment: as above
# [17] = biological target: AP2-associated protein kinase 1 (UniProt Q3UHJ0); experiment: as above
# [18] = biological target: ATP synthase F(0) complex subunit 8 (UniProt P03928); experiment: as above
# [19] = biological target: Trifunctional enzyme subunit alpha, mitochondrial (UniProt P40939); experiment: as above
# [20] = biological target: Trifunctional enzyme subunit beta, mitochondrial (UniProt P55084); experiment: as above
# [21] = biological target: ATP synthase F(0) complex subunit e, mitochondrial (UniProt P56385); experiment: as above
# [22] = biological target: Solute carrier family 25 member 3 (UniProt Q00325); experiment: as above
# [23] = biological target: ATP synthase F(1) complex subunit alpha, mitochondrial (UniProt P25705); experiment: as above
# [24] = biological target: ATP synthase peripheral stalk subunit d, mitochondrial (UniProt Q9DCX2); experiment: as above
# [25] = biological target: ATP-dependent 6-phosphofructokinase, platelet type (UniProt Q9WUA3); experiment: as above
# [26] = biological target: ATPase inhibitor, mitochondrial (UniProt Q9UII2); experiment: as above
# [27] = biological target: Stress-70 protein, mitochondrial (UniProt P38646); experiment: as above
# [28] = biological target: Aconitate hydratase, mitochondrial (UniProt Q99798); experiment: as above
# [29] = biological target: Malate dehydrogenase, mitochondrial (UniProt P40926); experiment: as above
# [30] = biological target: Actin, cytoplasmic 1 (UniProt P60710); experiment: as above
# [31] = biological target: Actin-binding protein WASF1 (UniProt Q8R5H6); experiment: as above
# [32] = biological target: Adenylate kinase 2, mitochondrial (UniProt P54819); experiment: as above
# [33] = biological target: Cytochrome c (UniProt P99999); experiment: as above
# [34] = biological target: Glycerol-3-phosphate dehydrogenase, mitochondrial (UniProt P43304); experiment: as above
# [35] = biological target: Alpha-actinin-2 (UniProt Q9JI91); experiment: as above
# [36] = biological target: Amphiphysin (UniProt Q7TQF7); experiment: as above
# [37] = biological target: Annexin A11 (UniProt P50995); experiment: as above
# [38] = biological target: Ataxin-2 (UniProt Q99700); experiment: as above
# [39] = biological target: B-cell receptor-associated protein 31 (UniProt Q61335); experiment: as above
# [40] = biological target: BOS complex subunit NOMO2 (UniProt Q5JPE7); experiment: as above
# [41] = biological target: Bifunctional glutamate/proline--tRNA ligase (UniProt Q8CGC7); experiment: as above
# [42] = biological target: Brain acid soluble protein 1 (UniProt Q91XV3); experiment: as above
# [43] = biological target: P2X purinoceptor 7 (UniProt Q9Z1M0); experiment: as above
# [44] = biological target: Neurofilament heavy polypeptide (UniProt P19246); experiment: as above
# [45] = biological target: Neurofilament medium polypeptide (UniProt P08553); experiment: as above
# [46] = biological target: Charged multivesicular body protein 3 (UniProt Q9Y3E7); experiment: cross-linking mass spectrometry
# [47] = biological target: Charged multivesicular body protein 2b (UniProt Q9UQN3); experiment: cross-link between two proteins; cross-linking mass spectrometry
# [48] = biological target: COMM domain-containing protein 8 (UniProt Q9CZG3); experiment: as above
# [49] = biological target: Calnexin (UniProt P27824); experiment: as above
# [50] = biological target: Transmembrane emp24 domain-containing protein 10 (UniProt P49755); experiment: as above
# [51] = biological target: Calreticulin (UniProt P27797); experiment: as above
# [52] = biological target: Cell adhesion molecule 3 (UniProt Q99N28); experiment: as above
# [53] = biological target: Cell cycle control protein 50A (UniProt Q8VEK0); experiment: as above
# [54] = biological target: Clathrin heavy chain 1 (UniProt Q68FD5); experiment: as above
# [55] = biological target: Clathrin light chain B (UniProt Q6IRU5); experiment: as above
# [56] = biological target: Cofilin-1 (UniProt P23528); experiment: as above
# [57] = biological target: Complement C1q subcomponent subunit C (UniProt Q02105); experiment: as above
# [58] = biological target: Cytochrome c oxidase assembly factor 3 homolog, mitochondrial (UniProt Q9Y2R0); experiment: as above
# [59] = biological target: Cytoplasmic FMR1-interacting protein 2 (UniProt Q5SQX6); experiment: as above
# [60] = biological target: Cytoplasmic dynein 1 heavy chain 1 (UniProt Q9JHU4); experiment: as above
# [61] = biological target: Delta-1-pyrroline-5-carboxylate synthase (UniProt P54886); experiment: as above
# [62] = biological target: Prohibitin-2 (UniProt Q99623); experiment: as above
# [63] = biological target: Scaffold attachment factor B1 (UniProt Q15424); experiment: as above
# [64] = biological target: Dihydrolipoyl dehydrogenase, mitochondrial (UniProt P09622); experiment: as above
# [65] = biological target: Disintegrin and metalloproteinase domain-containing protein 22 (UniProt Q9R1V6); experiment: as above
# [66] = biological target: Disintegrin and metalloproteinase domain-containing protein 23 (UniProt Q9R1V7); experiment: as above
# [67] = biological target: DnaJ homolog subfamily A member 1 (UniProt P63037); experiment: as above
# [68] = biological target: Vesicle-associated membrane protein 1 (UniProt Q62442); experiment: as above
# [69] = biological target: DnaJ homolog subfamily C member 5 (UniProt Q9H3Z4); experiment: as above
# [70] = biological target: Dolichyl-diphosphooligosaccharide--protein glycosyltransferase subunit 1 (UniProt P04843); experiment: as above
# [71] = biological target: Vesicle-associated membrane protein-associated protein A (UniProt Q9P0L0); experiment: as above
# ATP synthase peripheral stalk subunit d, mitochondrial, O75947, sequence (O75947 whole entry): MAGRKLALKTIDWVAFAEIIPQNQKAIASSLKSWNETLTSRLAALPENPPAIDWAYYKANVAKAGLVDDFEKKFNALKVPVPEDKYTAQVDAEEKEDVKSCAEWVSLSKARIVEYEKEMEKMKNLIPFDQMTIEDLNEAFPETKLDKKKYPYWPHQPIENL
# Cytoplasmic dynein 1 heavy chain 1, sequence (Q9JHU4 whole entry): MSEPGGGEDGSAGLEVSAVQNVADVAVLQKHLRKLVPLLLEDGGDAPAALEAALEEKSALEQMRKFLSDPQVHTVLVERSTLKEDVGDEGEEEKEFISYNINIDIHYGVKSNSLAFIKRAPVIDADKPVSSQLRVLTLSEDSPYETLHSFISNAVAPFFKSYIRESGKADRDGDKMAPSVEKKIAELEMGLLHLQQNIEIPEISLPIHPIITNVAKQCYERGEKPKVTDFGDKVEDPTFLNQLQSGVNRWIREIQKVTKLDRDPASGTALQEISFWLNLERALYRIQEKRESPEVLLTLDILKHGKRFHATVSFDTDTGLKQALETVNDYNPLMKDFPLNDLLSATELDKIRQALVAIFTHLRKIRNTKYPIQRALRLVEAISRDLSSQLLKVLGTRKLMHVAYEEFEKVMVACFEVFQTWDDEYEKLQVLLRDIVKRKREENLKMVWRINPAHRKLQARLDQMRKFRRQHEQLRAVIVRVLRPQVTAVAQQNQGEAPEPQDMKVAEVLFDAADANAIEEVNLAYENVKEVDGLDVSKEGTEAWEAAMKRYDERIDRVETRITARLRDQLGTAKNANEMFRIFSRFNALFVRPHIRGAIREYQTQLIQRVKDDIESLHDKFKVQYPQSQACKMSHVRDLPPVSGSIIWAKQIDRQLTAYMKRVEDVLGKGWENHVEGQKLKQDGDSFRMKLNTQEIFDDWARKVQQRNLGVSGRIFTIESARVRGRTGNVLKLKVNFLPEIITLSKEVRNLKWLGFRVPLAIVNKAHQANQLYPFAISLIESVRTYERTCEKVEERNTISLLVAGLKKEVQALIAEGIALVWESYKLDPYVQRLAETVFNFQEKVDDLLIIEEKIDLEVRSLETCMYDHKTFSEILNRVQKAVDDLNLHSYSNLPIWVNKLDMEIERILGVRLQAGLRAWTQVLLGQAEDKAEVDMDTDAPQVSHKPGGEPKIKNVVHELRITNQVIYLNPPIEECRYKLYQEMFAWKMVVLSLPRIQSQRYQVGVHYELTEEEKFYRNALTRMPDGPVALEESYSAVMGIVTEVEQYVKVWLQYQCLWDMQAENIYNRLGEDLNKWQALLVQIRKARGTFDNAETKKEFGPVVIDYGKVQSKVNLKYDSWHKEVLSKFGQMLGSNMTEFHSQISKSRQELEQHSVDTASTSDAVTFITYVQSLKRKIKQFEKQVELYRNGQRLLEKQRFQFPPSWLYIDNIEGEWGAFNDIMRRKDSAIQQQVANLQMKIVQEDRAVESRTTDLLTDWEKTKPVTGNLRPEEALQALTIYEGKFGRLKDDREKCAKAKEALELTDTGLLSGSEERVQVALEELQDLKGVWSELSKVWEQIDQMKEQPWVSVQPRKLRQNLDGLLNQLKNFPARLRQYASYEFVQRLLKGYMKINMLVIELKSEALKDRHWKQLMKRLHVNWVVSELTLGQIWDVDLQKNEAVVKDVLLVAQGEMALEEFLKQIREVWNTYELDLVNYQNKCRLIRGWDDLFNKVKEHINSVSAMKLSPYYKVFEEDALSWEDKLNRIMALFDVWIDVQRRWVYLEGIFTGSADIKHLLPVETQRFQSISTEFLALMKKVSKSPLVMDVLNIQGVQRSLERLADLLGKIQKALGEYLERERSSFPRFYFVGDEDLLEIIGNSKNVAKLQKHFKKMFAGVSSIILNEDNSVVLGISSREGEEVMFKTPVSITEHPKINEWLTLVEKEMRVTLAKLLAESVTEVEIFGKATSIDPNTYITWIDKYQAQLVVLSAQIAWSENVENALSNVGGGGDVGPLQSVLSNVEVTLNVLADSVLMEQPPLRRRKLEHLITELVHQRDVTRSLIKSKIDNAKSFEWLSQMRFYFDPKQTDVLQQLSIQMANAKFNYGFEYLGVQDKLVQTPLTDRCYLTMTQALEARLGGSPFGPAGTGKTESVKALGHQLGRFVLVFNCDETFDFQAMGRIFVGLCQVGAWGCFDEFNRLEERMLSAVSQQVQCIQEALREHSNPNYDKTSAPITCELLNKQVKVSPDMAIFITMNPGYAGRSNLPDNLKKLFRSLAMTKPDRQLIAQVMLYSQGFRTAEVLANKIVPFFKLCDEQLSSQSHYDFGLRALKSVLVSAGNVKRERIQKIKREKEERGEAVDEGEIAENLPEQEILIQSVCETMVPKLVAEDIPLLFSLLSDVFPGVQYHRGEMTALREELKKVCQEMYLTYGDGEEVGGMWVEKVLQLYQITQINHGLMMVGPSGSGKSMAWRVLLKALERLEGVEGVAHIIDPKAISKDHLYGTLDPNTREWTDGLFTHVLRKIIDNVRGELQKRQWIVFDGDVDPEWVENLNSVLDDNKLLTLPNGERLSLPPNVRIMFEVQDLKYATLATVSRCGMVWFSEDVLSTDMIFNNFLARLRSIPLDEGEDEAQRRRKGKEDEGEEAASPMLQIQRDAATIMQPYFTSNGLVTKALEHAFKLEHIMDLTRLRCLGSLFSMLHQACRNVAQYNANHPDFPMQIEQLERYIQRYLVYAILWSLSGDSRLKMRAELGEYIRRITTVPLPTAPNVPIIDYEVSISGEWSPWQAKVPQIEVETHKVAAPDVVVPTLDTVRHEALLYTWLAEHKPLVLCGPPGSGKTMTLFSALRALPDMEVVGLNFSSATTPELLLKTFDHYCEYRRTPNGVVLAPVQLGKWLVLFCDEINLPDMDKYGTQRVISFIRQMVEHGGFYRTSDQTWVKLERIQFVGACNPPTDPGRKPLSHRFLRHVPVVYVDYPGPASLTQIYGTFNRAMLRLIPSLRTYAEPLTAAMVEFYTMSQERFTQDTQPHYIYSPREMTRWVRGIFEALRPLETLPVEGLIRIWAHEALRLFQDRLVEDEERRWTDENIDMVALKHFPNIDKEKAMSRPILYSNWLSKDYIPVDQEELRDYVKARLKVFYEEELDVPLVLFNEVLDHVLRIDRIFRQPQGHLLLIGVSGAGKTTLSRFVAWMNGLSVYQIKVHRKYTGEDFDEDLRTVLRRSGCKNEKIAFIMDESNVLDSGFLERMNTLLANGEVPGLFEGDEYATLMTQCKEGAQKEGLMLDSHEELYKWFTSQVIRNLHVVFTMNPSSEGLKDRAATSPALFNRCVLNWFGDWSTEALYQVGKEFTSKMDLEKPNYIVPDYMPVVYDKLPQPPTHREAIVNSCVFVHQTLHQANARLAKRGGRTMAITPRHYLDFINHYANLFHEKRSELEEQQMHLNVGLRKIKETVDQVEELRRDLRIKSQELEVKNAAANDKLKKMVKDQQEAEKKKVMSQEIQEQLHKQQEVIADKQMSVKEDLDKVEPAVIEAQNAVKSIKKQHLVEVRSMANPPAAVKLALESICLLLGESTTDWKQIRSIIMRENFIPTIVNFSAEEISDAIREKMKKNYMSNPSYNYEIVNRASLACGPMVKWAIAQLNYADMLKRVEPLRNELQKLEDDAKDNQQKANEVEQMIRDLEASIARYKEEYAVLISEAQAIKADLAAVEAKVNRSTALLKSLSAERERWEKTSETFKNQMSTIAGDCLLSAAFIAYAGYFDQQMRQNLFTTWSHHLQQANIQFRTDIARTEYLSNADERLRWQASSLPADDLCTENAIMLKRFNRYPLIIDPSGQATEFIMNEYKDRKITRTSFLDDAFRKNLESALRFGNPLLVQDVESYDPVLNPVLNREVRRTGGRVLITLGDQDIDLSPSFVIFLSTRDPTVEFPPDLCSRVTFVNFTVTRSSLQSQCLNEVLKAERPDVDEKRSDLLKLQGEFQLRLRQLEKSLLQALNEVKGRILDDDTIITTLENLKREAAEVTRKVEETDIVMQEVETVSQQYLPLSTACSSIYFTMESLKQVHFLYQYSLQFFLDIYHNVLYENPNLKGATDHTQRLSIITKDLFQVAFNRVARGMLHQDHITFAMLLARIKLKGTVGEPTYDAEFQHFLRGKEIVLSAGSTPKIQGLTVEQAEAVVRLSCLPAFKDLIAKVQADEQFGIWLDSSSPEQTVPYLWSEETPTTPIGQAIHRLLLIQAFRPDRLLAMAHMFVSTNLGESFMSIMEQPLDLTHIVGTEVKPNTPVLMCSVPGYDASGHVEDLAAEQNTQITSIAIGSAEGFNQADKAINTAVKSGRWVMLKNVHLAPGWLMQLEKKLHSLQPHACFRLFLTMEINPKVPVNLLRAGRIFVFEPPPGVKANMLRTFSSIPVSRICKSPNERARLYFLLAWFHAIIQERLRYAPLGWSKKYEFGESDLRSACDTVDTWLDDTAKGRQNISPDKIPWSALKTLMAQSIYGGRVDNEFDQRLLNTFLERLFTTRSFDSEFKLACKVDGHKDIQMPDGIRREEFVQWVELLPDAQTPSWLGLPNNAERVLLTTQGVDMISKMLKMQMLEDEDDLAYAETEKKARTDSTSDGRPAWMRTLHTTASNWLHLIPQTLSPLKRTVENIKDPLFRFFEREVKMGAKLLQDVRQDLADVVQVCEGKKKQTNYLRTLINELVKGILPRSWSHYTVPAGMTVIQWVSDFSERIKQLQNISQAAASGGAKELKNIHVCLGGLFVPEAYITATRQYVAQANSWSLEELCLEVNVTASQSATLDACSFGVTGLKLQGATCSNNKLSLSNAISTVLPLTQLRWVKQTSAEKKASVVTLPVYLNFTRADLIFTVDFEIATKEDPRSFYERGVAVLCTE
# 14-3-3 protein zeta/delta (UniProt P63101), sequence (P63101 whole entry, stated change not applied): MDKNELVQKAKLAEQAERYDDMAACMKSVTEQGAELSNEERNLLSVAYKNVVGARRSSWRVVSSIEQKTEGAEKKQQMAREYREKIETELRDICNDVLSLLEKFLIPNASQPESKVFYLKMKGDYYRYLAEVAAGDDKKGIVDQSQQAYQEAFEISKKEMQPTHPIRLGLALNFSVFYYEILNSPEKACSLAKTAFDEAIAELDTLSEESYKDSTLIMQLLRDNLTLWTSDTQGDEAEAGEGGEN
# Cytochrome c, sequence (P99999 whole entry): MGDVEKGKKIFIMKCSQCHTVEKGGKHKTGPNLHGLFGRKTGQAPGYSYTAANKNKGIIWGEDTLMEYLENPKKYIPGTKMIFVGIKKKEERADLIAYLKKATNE
substance,measurement,setting,value
"14-3-3 protein epsilon, P62259",listed as a hit,[1],yes
"14-3-3 protein gamma, P61982",listed as a hit,[1],yes
"14-3-3 protein gamma, P61981",listed as a hit,[2],yes
"2-oxoglutarate dehydrogenase complex component E1, Q02218",listed as a hit,[3],yes
"Mitochondrial-processing peptidase subunit alpha, Q10713",listed as a hit,[4],yes
"AP-2 complex subunit mu, Q96CW1",listed as a hit,[5],yes
"ADP/ATP translocase 1, P48962",listed as a hit,[6],yes
"AP-2 complex subunit alpha-2, O94973",listed as a hit,[7],yes
same,listed as a hit,[8],yes
same,listed as a hit,[9],yes
same,listed as a hit,[10],yes
"AP-1 complex subunit beta-1, O35643",listed as a hit,[11],yes
same,listed as a hit,[12],yes
same,listed as a hit,[13],yes
"AP-3 complex subunit delta-1, O54774",listed as a hit,[14],yes
same,listed as a hit,[15],yes
"AP-3 complex subunit beta-1, O00203",listed as a hit,[16],yes
"AP-2 complex subunit alpha-1, P17426",listed as a hit,[17],yes
"AP-2 complex subunit mu, P84091",listed as a hit,[17],yes
"ATP synthase peripheral stalk subunit d, mitochondrial, O75947",listed as a hit,[18],yes
same,listed as a hit,[19],yes
same,listed as a hit,[20],yes
"Trifunctional enzyme subunit alpha, mitochondrial, P40939",listed as a hit,[21],yes
same,listed as a hit,[22],yes
"Trifunctional enzyme subunit beta, mitochondrial, P55084",listed as a hit,[21],yes
"ATP synthase peripheral stalk subunit b, mitochondrial, P24539",listed as a hit,[23],yes
"ATP synthase peripheral stalk subunit F6, mitochondrial, P97450",listed as a hit,[24],yes
"ATP-dependent 6-phosphofructokinase, muscle type, P47857",listed as a hit,[25],yes
"ATP synthase F(1) complex subunit gamma, mitochondrial, P36542",listed as a hit,[26],yes
same,listed as a hit,[27],yes
"Fumarate hydratase, mitochondrial, P07954",listed as a hit,[28],yes
same,listed as a hit,[29],yes
"Adenylyl cyclase-associated protein 1, P40124",listed as a hit,[30],yes
"WD repeat-containing protein 1, O88342",listed as a hit,[30],yes
"Cytoplasmic FMR1-interacting protein 2, Q5SQX6",listed as a hit,[31],yes
"Prohibitin 1, P35232",listed as a hit,[32],yes
same,listed as a hit,[33],yes
same,listed as a hit,[34],yes
"Synaptopodin, Q8CC35",listed as a hit,[35],yes
"Myc box-dependent-interacting protein 1, O08539",listed as a hit,[36],yes
"Annexin A7, P20073",listed as a hit,[37],yes
"Ataxin-2-like protein, Q8WWM7",listed as a hit,[38],yes
"B-cell receptor-associated protein 29, Q61334",listed as a hit,[39],yes
"BOS complex subunit NOMO3, P69849",listed as a hit,[40],yes
"Isoleucine--tRNA ligase, cytoplasmic, Q8BU30",listed as a hit,[41],yes
"Glyceraldehyde-3-phosphate dehydrogenase, P16858",listed as a hit,[42],yes
same,listed as a hit,[43],yes
"Neurofilament light polypeptide, P08551",listed as a hit,[44],yes
same,listed as a hit,[45],yes
"Charged multivesicular body protein 1a, Q9HD42",listed as a hit,[46],yes
same,listed as a hit,[47],yes
"COMM domain-containing protein 1, Q8K4M5",listed as a hit,[48],yes
"Peptidyl-prolyl cis-trans isomerase B, P23284",listed as a hit,[49],yes
same,listed as a hit,[50],yes
"Endoplasmic reticulum chaperone BiP, P11021",listed as a hit,[51],yes
"Cell adhesion molecule 2, Q8BLQ9",listed as a hit,[52],yes
"Phospholipid-transporting ATPase IA, P70704",listed as a hit,[53],yes
"Clathrin light chain A, O08585",listed as a hit,[54],yes
"Clathrin heavy chain 1, Q68FD5",listed as a hit,[55],yes
"WD repeat-containing protein 1, O75083",listed as a hit,[56],yes
"Complement C1q subcomponent subunit A, P98086",listed as a hit,[57],yes
"Holocytochrome c-type synthase, P53701",listed as a hit,[33],yes
"COX assembly mitochondrial protein homolog, Q7Z7K0",listed as a hit,[58],yes
"Nck-associated protein 1, P28660",listed as a hit,[59],yes
"Cytoplasmic dynein 1 light intermediate chain 2, Q6PDL0",listed as a hit,[60],yes
"Cytoplasmic dynein 1 light intermediate chain 1, Q8R1Q8",listed as a hit,[60],yes
"60 kDa heat shock protein, mitochondrial, P10809",listed as a hit,[61],yes
same,listed as a hit,[62],yes
same,listed as a hit,[63],yes
same,listed as a hit,[19],yes
"Glutamate dehydrogenase 1, mitochondrial, P00367",listed as a hit,[64],yes
same,listed as a hit,[29],yes
"Leucine-rich glioma-inactivated protein 1, Q9JIA1",listed as a hit,[65],yes
same,listed as a hit,[66],yes
"Contactin-2, Q61330",listed as a hit,[65],yes
"DnaJ homolog subfamily C member 5, P60904",listed as a hit,[67],yes
same,listed as a hit,[68],yes
"DnaJ homolog subfamily A member 1, P31689",listed as a hit,[69],yes
"Membrane-associated progesterone receptor component 2, O15173",listed as a hit,[70],yes
same,listed as a hit,[71],yes
